High-throughput results (PubChem BioAssay)
Hits are enriched below; roughly 2.4% of the tested compounds scored in any of these assays.
D2 ag-1: agonists of human D2 dopamine receptor (beta-arrestin); P14416; DiscoveRx PathHunter D2 beta-arrestin, luminescence, 90 min; 100% = 57 uM dopamine signal; activation, % (concentration not given with the values); actives 0.084% (n = 360,000); in the data active means activation above about 40%
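Agonist mode: compounds alone added to overnight-plated D2 PathHunter cells for 90 min at 37 C, with 57 uM final dopamine (EC100) defining full response. Beta-arrestin recruitment detected by chemiluminescent reagent, read after 1 h at ambient temperature.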
D2 PAM-1: positively modulates the human D2 dopamine receptor allosterically; HEK293 T-REx D2, calcium flux, EC20 dopamine potentiation; potentiation, % at 10 µM; actives 0.34% (n = 340,000);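 active means potentiation over 3 SD above the plate norm, cut at about 30% in these data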; further: 0% is about no effect
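Potentiation of an EC20 dopamine calcium response is measured in a force-coupled, tetracycline-inducible Hek293 Trex D2 line. Compound-only kinetic reads over 180 s flag agonists before dopamine addition.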
D2 antag: antagonizes the human D2 dopamine receptor; P14416; HEK293 TREx D2 cells, calcium flux, dopamine EC80; inhibition, % at 10 µM; actives 2% (n = 340,000); in the data active means inhibition above about 30%; inactive means below that, where a call was filed; further: 0% is about no effect
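Tetracycline-induced HEK293 TREx cells expressing D2 receptor forced-coupled to calcium signalling, loaded with no-wash calcium dye. Compounds added and calcium flux read 180 s, then dopamine added at EC80 and read a further 180 s.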
B2AR arrestin: beta2AR (human) beta-arrestin recruitment activity. P07550. beta-arrestin recruitment to beta2AR, cell-based reporter. Potency, µM (highest dose often 46.1 µM), without a hit: top-dose activation, hits mostly activators. actives 0.02% (n = 330,000). AID 492947; active means well fitted activation curve with a large enough effect;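 further: potency means the concentration at half of the fitted maximal effect; 0% = DMSO controls and full agonism = EC100 isoproterenol or metaproterenol; nearly all actives have a fitted effect of over 65% in size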
Target sequence (P07550 whole entry, looked up): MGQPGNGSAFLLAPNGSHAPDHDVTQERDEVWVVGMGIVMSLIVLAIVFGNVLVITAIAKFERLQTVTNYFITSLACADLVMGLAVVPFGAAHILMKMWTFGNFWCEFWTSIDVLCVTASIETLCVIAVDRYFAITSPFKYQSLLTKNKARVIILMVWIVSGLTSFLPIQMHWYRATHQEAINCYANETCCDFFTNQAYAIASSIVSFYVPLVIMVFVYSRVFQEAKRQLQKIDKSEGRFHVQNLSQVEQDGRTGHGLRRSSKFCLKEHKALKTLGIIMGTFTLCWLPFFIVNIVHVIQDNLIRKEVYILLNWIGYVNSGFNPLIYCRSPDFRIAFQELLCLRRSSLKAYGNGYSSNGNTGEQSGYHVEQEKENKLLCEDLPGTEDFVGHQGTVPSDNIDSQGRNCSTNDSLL
D2 ag-2: agonists of human D2 dopamine receptor. HEK293 T-REx D2 cells, calcium flux agonist mode. activation, % at 2 µM. actives 0.53% (n = 340,000);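 active means activation over 3 SD above normal in the single-dose calcium agonist read, cut at about 30% in these data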; further: 0% is about no effect
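Tetracycline-induced HEK293 T-REx cells with force-coupled D2 receptor, plated overnight at 30 C, loaded with no-wash calcium dye. After a 10 s baseline, compound was pin-added and calcium flux read kinetically for 180 s; calcium rises flagged agonists.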
D2 PAM-2: human D2 receptor positive allosteric modulation; P14416; DiscoveRx D2 beta-arrestin cells, luminescence, 90 min; 100% = 57 uM dopamine signal; potentiation, % (concentration not given with the values); actives 0.23% (n = 360,000); in the data active means potentiation above about 50%
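D2 cells co-treated with compound plus 50 nM dopamine (EC20) for 90 min at 37 deg C to detect potentiation. Beta-arrestin recruitment was read as enzyme-fragment luminescence after 1 h at ambient temperature. Full response was set by 57 uM dopamine.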
Active calls of the source: *; · = no result shown; ! = a repeat was not active.

SMILES	D2 ag-1	D2 PAM-1	D2 antag	B2AR arrestin	D2 ag-2	D2 PAM-2
Cc1cccc(C(=O)OCC(=O)NN2C(=O)NC3(CCC(C)CC3)C2=O)c1O (stereo not drawn)	0	6	31*	0%	0	6
COc1ccc(CCN(C)C/C=C/c2ccccc2[N+](=O)[O-])cc1OC	-4	-23	57*	-1%	1	-22
Cc1cc(C)cc(NC(=O)C2CCCN(c3ncccn3)C2)c1 (stereo not drawn)	4	-8	50*	0%	-1	1
O=C(Nc1nccs1)c1nc[nH]c1C(=O)N1CCc2ccccc2C1	-7	4	2	0%	0	-10
CCN(CC)CCN1C(=O)C(O)=C(C(=O)c2cccs2)C1c1ccc(C)o1 (stereo not drawn)	-4	-9	·	0%	·	-17
Cc1ccccc1Cc1c(C)nc2nc(SCC(=O)NCCCN3CCCCC3)nn2c1C	4	15	75*	0%	1	-3
CCOC(=O)/C=C/C(=O)Nc1ccc(S(=O)(=O)N2CCc3ccccc32)cc1	-4	9	10	0%	1	-16
CCOC(=O)Cc1csc(NC(=O)COc2ccc(OC)cc2)n1	1	-3	23	0%	-1	-3
COCCn1c(SCC(=O)NC(C)c2ccc(F)cc2)nc2ccccc21 (stereo not drawn)	-4	34*	14	3%	-1	-6
COc1ccccc1NC(=O)C(=O)NCc1ccncc1	-2	2	-17	-1%	-1	-6
CN1C(=O)c2oc3ccccc3c(=O)c2C1c1cccnc1 (stereo not drawn)	-2	·	·	·	·	-7
O=C(Cn1cnc2c(nnn2Cc2ccc(F)cc2)c1=O)Nc1cccc(F)c1	1	-4	37*	0%	1	-3
CC(C)(Oc1ccc(Cl)cc1)C(=O)NCCCn1ccnc1	2	6	4	0%	0	-8
CCNC(=S)N1CCN(CCN2C(=O)c3cccc4cccc(c34)C2=O)CC1	0	14	44*	0%	0	10
CC1(C)C(C=C(Cl)Cl)C1C(=O)N/N=C/c1ccccc1F (stereo not drawn)	-7	11	60*	0%	1	-12
CC(C)CCN1CCN(Cc2cccc(C(F)(F)F)c2)CC1CCO (stereo not drawn)	1	-33	76*	-1%	-2	-17
C/C(=C\C(=O)c1ccncc1)Nc1ccccc1O	10	·	·	0%	·	50*
CC1CCCN(C(=O)c2ccc3c(c2)OCO3)C1 (stereo not drawn)	-7	-1	6	0%	0	-13
O=C1/C(=C\c2cccc(O)c2O)SC(=S)N1Cc1ccccc1	3	14	·	-1%	·	-5
O=C(NC(CO)Cc1ccc([N+](=O)[O-])cc1)C(Cl)Cl (stereo not drawn)	-3	·	·	2%	·	-5
Cc1ccc(/C=C/C(=O)Nc2ccc(S(N)(=O)=O)cc2)o1	3	-3	-5	0%	0	-9
Cc1ccc(S(=O)(=O)N(C)C)cc1NC(=O)CSc1nc2ccccc2[nH]1	1	-23	31*	-1%	-2	-35
COc1cc(-c2nnc(-c3cc(OC)c(OC)c(OC)c3)o2)cc(OC)c1OC	0	-4	8	1%	·	2
COc1ccc(Br)cc1CN1CCN(Cc2c[nH]c3ccccc23)CC1	-3	-22	87*	0%	2	-15
CCn1c(=O)c2cc(S(=O)(=O)NCc3ccccc3)ccc2n(CC)c1=O	2	-12	6	0%	0	2
SMILES	D2 ag-1	D2 PAM-1	D2 antag	B2AR arrestin	D2 ag-2	D2 PAM-2
Cc1c(NS(=O)(=O)c2ccc(NCCN3CCOCC3)c([N+](=O)[O-])c2)c(=O)n(-c2ccccc2)n1C	3	31*	6	0%	-1	-9
O=C(CSc1n[nH]c(-c2ccco2)n1)Nc1ccccc1Cl	-4	8	30*	0%	0	-2
COc1ccccc1/C=C/C(=O)OCC(=O)NNC(=O)c1ccccc1	-8	5	-15	3%	-1	-8
COc1ccc(OC)c(C(=O)C(=O)c2cc(OC)ccc2OC)c1	-3	·	·	·	·	6
C=CCOc1ccccc1CN1CCC(Oc2ccc(C(=O)N3CCCCC3)cc2)CC1	-4	-21	47*	0%	0	-46
CON(C)C(=O)/C=C/CCCCNC(=O)OC(C)(C)C	-1	·	·	-1%	·	-4
CC(C)(C)c1ccccc1OCCCCCNCCO	-5	-30	50*	0%	1	-16
CN(CCOCCOc1ccc(F)cc1)Cc1ccccc1	3	-15	12	-1%	-1	-29
O=C(Cc1ncc(C(F)(F)F)cc1Cl)N1CCN(c2cccc(Cl)c2)CC1	0	-4	·	0%	·	-10
Cc1ccc(-c2nc3scc(CCNC(=O)c4cccc(Br)c4)n3n2)cc1	·	2	·	·	1	·
CCOC(=O)Cc1csc(NC(=O)COc2ccc3ccccc3c2)n1	-1	-4	59*	-1%	1	3
O=C(O)CCS(=O)(=O)c1cccc2cccnc12	-1	17	31*	0%	1	-18
O=C(O)C1C2CCC(C2)C1C(=O)NCCc1ccccc1 (stereo not drawn)	-1	-13	10	-1%	36*	-1
COc1ccccc1OC1OC2COC(c3ccco3)OC2C(O)C1NC(C)=O (stereo not drawn)	2	-10	-11	-1%	1	-13
CCCN1C(=O)c2ccccc2NC1c1ccc(OC)cc1O (stereo not drawn)	-3	-12	-11	0%	0	-9
COc1ccc(OC)c(N)c1	2	-9	-21	0%	-1	61*
COc1ccc(-c2nn(-c3ccccc3F)cc2CNCCn2nc(C)cc2C)cc1	-4	-19	37*	0%	0	-14
COc1cc(NS(C)(=O)=O)cc(OC)c1OC	3	1	30*	4%	0	2
